This passage reports PBM binding z-score results from the supplement of paper PMC6555819.

This test deals with PPARa:RXRa (NR concentration 270 nM, RXRa partner concentration 90 nM). The test can be described thus: PBM binding z-score (relative to random genomic background probes); higher = stronger binding; sequences stand for … in GC…GCGATTGACAGCGTAGAATGAAGG
As for the experimental part: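 Protein-binding microarray (Agilent 4x180K custom design, double-stranded 60-nt probes: 5' GC cap, 34-nt variable region, 24-nt constant primer region; full probe sequence given). Purified or IVT nuclear receptor:RXRα heterodimers (3:1 NR:RXRα, mostly 270:90 nM) or homodimers were incubated for 1 h in PBS with 2% milk and no ligand, then detected with Alexa488 antibodies. Fluorescence from o1-orientation probes (~5 replicates averaged) was converted to z-scores against 500 random hg19 background probes. Variable regions are seed direct-repeat (DR0–DR5) sites, all their single-nucleotide variants and half-site ablations.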
On to ACTTACGGCTCAACGAGGTTATAGCACGCGTATA, for which the PBM binding z-score was 0.734.

In turn, ATATGTAGGTTAGCTGAGGTCATTCAGACTAGGC displayed a PBM binding z-score of 4.55.

Sequence CCTTACGGGTAACGAGGTTATAGCACGACGAGCG returned a PBM binding z-score of 1.62. The sequence CCTACTGGGCCAAAGAGGTCATTGATGCCGATAA registered a PBM binding z-score of 4.55. In the case of CGAACGAGGTCAAAGGACAGTGAAAGGCGACGTA it was 6.37. Then TAGCCTAGGTCATTCAGGGGCCACTATAGAAAGC, with 3.95. The sequence GCTGCGAGGTCAACTGATGGTCAGCTAAAGCTCG came in with a PBM binding z-score of 6.02. Consider AGTCAAACTTCAGGACGAGGTAACGTAAAGCACG, for which the PBM binding z-score was 0.0838.

TCTATTAGTTGATTAGGGCAACCGAAACAGCGGA returned a PBM binding z-score of 1.05. In the case of CGTCCAAGGTCATAGAGGTCAGTGAATGCCGAGT it was 5.85. GCTTACGGGTCCAAGGTTATAGCATGAATAGAAT showed a PBM binding z-score of 1.78.

Turning to GGAACGAGGTCATTCGAGTTGATAGCATGGCGAT, the PBM binding z-score came to 5.98. GGAACGAGGGCAAAGTTCATAGCATCTGTCGACG showed a PBM binding z-score of 6.24. Then ATATGTAGGTTAGCTGGGGTCATTCACACTAGGC, with 5.22; and CGTCAAAGATCAAGGTAACGTAACAGAAAGCAGC, with 0.962; and TCTAGTTGGTCACGGAGGTCACAAACGACGGGTA, with 3.87.

In turn, ATATGTAGGTTGGGGTCATTCAGAAAGTAGGGAA gave a PBM binding z-score of 6.11.

In turn, CGAACTAGGTCGTCCAGGACAGTGAATACATTGA registered a PBM binding z-score of 2.09. TAGCCGAGGTCATTCAGGGGCCAGTATAGAAAGC gave a PBM binding z-score of 6.23. For GATACAGGGTCAAGGTCAGAGTACGCGTATTGAT, the PBM binding z-score is 5.88.

With CGAACTAGGTCGCCAGGACAGTGAAGAGGTTGGA, the PBM binding z-score is 2.09. Regarding CGTCCAAGGTCACGGTCAGTGAAAGAGACTCGAA, the PBM binding z-score worked out at 6.27. Then TATCAAAGTTCAAAGGTAACGTAAGTATCCACAC, with 5.56; and TCTCGGAGGACACAAAGGTCAGAGCTTTCCAGAG, with 3.86; and CCGAGTAGGTTACGAGGGGTCATTCAGTGCGAAT, with 5.09. ATCGAAAGGTCGTGAGGTAAGTATACAGAAAGGC registered a PBM binding z-score of 5.23. Consider AGCGAAAGGTCGAGGTGAGTATAGAGAAAGGGAA, for which the PBM binding z-score was found to be 4.51. Then CCTACTGGGCCATTCAGAGGGCATTGATCATATG, with 0.726.

In turn, TCGTGTAGGTTACGGGGGCATTCAGGGATGAAGA yielded a PBM binding z-score of 4.58.

CGTCCAAGGTCAGCGGGTCAGTGAAAGCGACGTG showed a PBM binding z-score of 4.79. In the case of AATACAGGGTCATCGTACGCCAGAGTACGCACAG it was 5.99; in that of TCGCCTAGGTCATGGGCCAGTATACCACGCGAAC, 4.13; in that of CGAACGAGGTCATTGACAGGACAGTGAATAGTAA, 6.13. Then AGAATGAGGTTACCAAAGTTCAGGGAAACGCTTG, with 4.6; and CGAACTAGGTCATCCAGGTCAGTGAATACATTGA, with 5.17; and TGAATGAGGTTAAATATCAGGGAACGTGGCGTCG, with 3.72. Then TGTATGAGGTTAAAGATCAGGGAACGTGGCGTCG, with 4.16. Regarding CGAACTAGGTCATTGACAGGACAATGAATAGTAA, the PBM binding z-score is 5.06.

CCTAGTTGTTCAGGAGGTCACACACCGGATATGA came in with a PBM binding z-score of 4.17. Then TAGCCTAGGTCATACAGGGGCCAGTATAGAAAGC, with 3.72.
